# Source: PubChem (National Center for Advancing Translational Sciences (NCATS))
# The list is not random: actives were taken first. Their share in the collection is about 9.2%.
# NPC1 promoter act = qHTS Assay for NPC1 Promoter Activators; AID 485313, 2010; Potency, µM (titrated, usually from 9.22 µM), without a hit: at the highest dose activation, actives largely listed as activators; 2.4% of 320,000 active; Huh7 NPC1 promoter luciferase reporter, 24 h; also: % of control where 0% means no effect; nearly all actives have a fitted effect of over 60% in size
#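 Stably transfected Huh7 (NPC1 promoter→luciferase), 1500 cells/well in Opti-MEM + 10% FBS, 2 h settle, then compound 24 h at 37 °C. Luminescence after 10 min with Amplite reagent.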
# ELG1 genotoxic = qHTS screen for small molecules that induce genotoxicity in human embryonic kidney (HEK293T) cells expressing luciferase-tagged ELG1; HEK293T ELG1-luciferase reporter, luminescence, 16 h; Potency, µM (series often up to 46 µM), for inactives: top-dose activity change, positive = activation, actives largely listed as activators; 1.3% of 330,000 active; AID 504466, 2011; also: % of control where 0% means no effect; nearly all actives have a fitted effect of over 60% in size
#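 Screening used a luciferase reporter fused to human ELG1 in HEK293T cells. Luminescence was read on a CCD plate imager after 16 hr exposure and 30 min ONE-Glo incubation.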
# SMN2 splice up = qHTS Assay for Enhancers of SMN2 Splice Variant Expression; HEK293 SMN2-luciferase splicing reporter, luminescence, 30-36 h; 2.8% of 210,000 active; Potency, µM (top dose mostly 46.1 µM), inactives show at the top dose activity change, positive = activation, most hits filed as activators; also: % of control where 0% means no effect; nearly all actives have a fitted effect of over 55% in size
#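 HEK293 cells carry an SMN2 […]–luciferase reporter in which exon 7 inclusion puts luciferase in frame. Cells were plated 10-12 h before compound addition, then incubated 30-36 h at 37C. ONE-Glo luminescence was read; sodium butyrate at 4.5 mM final served as control.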
# ELG1 DNA repair = qHTS screen for small molecules that inhibit ELG1-dependent DNA repair in human embryonic kidney (HEK293T) cells expressing luciferase-tagged ELG1. Potency, µM (top dose mostly 46.1 µM), for the others: top-dose activity change, negative = inhibition, hits mostly inhibitors. AID 504467, 2011. 2.3% of 330,000 active. HEK293T ELG1-luciferase reporter, luminescence, 16 h; DNA damage induced by 5-fluorouridine; also: % is scaled to controls: 0 for no effect and ±100 for the full control effect; nearly all actives have a fitted effect of over 55% in size
#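 Reporter activity after DNA damage by 5-fluorouridine is monitored. Compound-treated cells incubate 16 hr at 37 °C, then ONE-Glo is added for 30 min before luminescence reading.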
# FLuc modulator = qHTS profiling assay for firefly luciferase inhibitor/activator using purifed enzyme and Km concentrations of substrates (counterscreen for miR-21 project) | Luciferin 4-monooxygenase (Photinus pyralis), P08659 | purified FLuc, Km substrates, luminescence inhibition | Potency, µM (highest dose often 57.5 µM), for the others: at the top dose activity change, negative = inhibition, usual class: inhibitors | 6.9% of 360,000 active | AID 588342, 2011;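 also: plate controls were vehicle for no effect and reference inhibitor for full effect; nearly all actives have a fitted effect of over 55% in size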
# Target sequence (P08659 whole entry, looked up): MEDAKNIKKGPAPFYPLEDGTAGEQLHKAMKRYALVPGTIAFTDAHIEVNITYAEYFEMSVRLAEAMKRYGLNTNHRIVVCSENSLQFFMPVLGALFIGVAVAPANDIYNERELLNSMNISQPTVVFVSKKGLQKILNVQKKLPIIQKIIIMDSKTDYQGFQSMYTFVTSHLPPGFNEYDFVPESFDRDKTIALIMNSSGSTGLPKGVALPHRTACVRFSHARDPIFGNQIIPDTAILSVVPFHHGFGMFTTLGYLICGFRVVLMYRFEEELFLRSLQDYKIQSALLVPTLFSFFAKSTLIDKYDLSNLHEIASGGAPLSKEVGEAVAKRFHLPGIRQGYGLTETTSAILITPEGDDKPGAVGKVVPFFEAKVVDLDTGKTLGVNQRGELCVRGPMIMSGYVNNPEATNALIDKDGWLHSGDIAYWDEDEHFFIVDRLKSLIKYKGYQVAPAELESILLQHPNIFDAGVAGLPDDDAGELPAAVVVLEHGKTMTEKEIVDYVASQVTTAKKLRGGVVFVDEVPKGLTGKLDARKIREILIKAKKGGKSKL
#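 Purified P. pyralis luciferase (10nM final) with 10uM D-luciferin and 10uM ATP (Km levels) in 50mM Tris acetate pH 7.5, 10mM Mg acetate, 0.01% Tween-20, 0.05% BSA; qHTS 6-point titration, ~60 µM downward; luminescence read.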
# Rab9 prom act = qHTS Assay for Rab9 Promoter Activators; AID 485297, 2010; 2.8% of 320,000 active; Potency, µM (highest dose often 9.22 µM), for the others: top-dose activation, negative = inhibition, most hits filed as activators; Huh7 Rab9 promoter-luciferase reporter, luminescence, 24 h; also: % of control where 0% means no effect; nearly all actives have a fitted effect of over 60% in size
#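 Huh7 cells stably carrying a Rab9 promoter-luciferase reporter, 1500 cells per well in OP-MEM I with 10% FBS, treated with compound 24 hours at 37C. Luciferase activity read by luminescence after 10 minutes with Amplite reagent.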
# Starred values were filed as active, the others as inactive; ? = inconclusive; / = no result given; [ ] = remark or other dose. Calls follow the shape of the dose curve; as a rule, active = well fitted curve in the direction sought with a large enough effect; inconclusive = small, poorly fitted or top-dose-only effect, or another doubt; inactive = no such curve, though single readings can be large; an effect the other way counts as inactive or inconclusive. Potency is read from the fitted curve at half-maximal effect.
SMILES,NPC1 promoter act,ELG1 genotoxic,SMN2 splice up,ELG1 DNA repair,FLuc modulator,Rab9 prom act
CC(=O)c1cccc(NC(=O)C2CCN(S(=O)(=O)c3cccs3)CC2)c1,0%,-6%,-3%,?,5%,-5%
CC(/C=N/NC(=O)c1cc(C(C)(C)C)[nH]n1)=C\c1ccccc1,-1%,-3%,16%,-24%,?,-1%
Cc1ccc(C2(c3ccc(C)cc3)CC2C(=O)NC(C)C)cc1 (stereo unspecified),0%,0%,/,-2%,2%,-5%
N/C(=N\S(=O)(=O)c1cccs1)c1ccccc1,-3%,-2%,15%,-1%,7%,9%
COCOc1c2c(c(OCOC)c3c(OCOC)cccc13)/C(=N/N[S+](=O)([O-])c1ccc(C)cc1)C1=C2CCCC1,/,/,5%,/,/,/
Nc1nn(-c2ccccc2)nc1C(=O)OCc1ccccc1F,1%,6%,15%,21%,17µM*,15%
CC(C)C(C(=O)O)N1C(=O)/C(=C/c2cccn2C)SC1=S (stereo unspecified),1%,2%,-6%,-1%,21µM*,3%
Cc1nc2ccc(NC(=O)c3sccc3C)cc2s1,1.8µM*,?,11µM*,?,7.6µM*,2.2µM*
COCCn1c(=O)cnc2cnc(OCc3ccccc3)nc21,/,/,-22%,/,/,/
Cc1ccc(C(=O)Nc2cccc(C(=O)N/N=C/c3ccccc3F)c2)cc1,2µM*,?,/,?,5.4µM*,1.6µM*
CCOc1ccc2nc(NS(=O)(=O)c3ccc(NC(C)=O)cc3)sc2c1,2%,?,14%,0%,3%,11%
CCCN(CCC)CC(C)(C)NS(=O)(=O)c1ccc(Cl)cc1,0%,-4%,/,-7%,2%,0%
O=C(CS(=O)(=O)c1ccccc1)Nc1nnc(Cc2ccccc2)s1,-6%,1%,/,-5%,0%,0%
NC(=O)c1ccc(OCC2CCCO2)cc1 (stereo unspecified),-1%,2%,/,12%,-3%,2%
Cc1ccc(NC(=O)Cc2nc(-c3c[nH]c(C(=O)N4CCCC4)c3)cs2)c(C)c1,2%,-6%,/,16µM*,-3%,-4%
CCNc1nc(NC(C)CC)nc(ON=C(C)C)n1 (stereo unspecified),-5%,-7%,-6%,9%,0%,-3%
C=CCn1c(O)c(N=NC(=S)Nc2cccc(C)c2)c2ccccc21,-8%,1%,-68%,15%,3%,-15%
O=C(O)C1CCN(C(=O)CSc2nc3ccccc3s2)CC1,-3%,2%,6%,12%,?,0%
COCCCNC(=O)c1cc2c(-c3cccc(OC)c3)nn(C)c2s1,-2%,-1%,-7%,12µM*,-9%,3%
O=C(N/N=C/c1c[nH]c2ccccc12)c1ccccc1Cl,5%,0%,/,?,?,-2%[1.84 µM]
COc1cccc(COC(=O)Nc2ccccc2F)c1,1.1µM*,4.1µM*,/,?,11µM*,2µM*
O=C(COc1ccc(Cl)cc1)NCc1ccncc1,-1%,-2%,-1%,-4%,2%,1%
CCOc1ccc(NC(=O)c2nccnc2CO)cc1,1.4µM*,?,8.9µM*,?,9.5µM*,2.8µM*
Oc1ccc(N=Nc2ccc(Br)cc2)c(O)c1,?,?,/,?,4.8µM*,?
COc1ccccc1NC(=O)c1oc2ccc(C)cc2c1C,?,?,?,?,9.5µM*,?
SMILES,NPC1 promoter act,ELG1 genotoxic,SMN2 splice up,ELG1 DNA repair,FLuc modulator,Rab9 prom act
COC(=O)c1ccc(C(NC(=O)OCc2ccccc2)/C(F)=C/[C@@H](C)C(=O)NCc2nc3ccccc3s2)cc1 (stereo partly specified),/,/,-9%,/,/,/
O=C(Cn1nnc(-c2cccs2)n1)NCc1cccs1,-3%,0%,4%,5%,-4%,13%
CSc1nsc(SC)c1C(=O)Nc1ccc(C(C)(C)C)cc1,16%,0%,/,18µM*,11µM*,13%
CC(C)C(=O)N1CCC(c2nc(-c3ccc(S(=O)(=O)N4CCN(C)CC4)cc3)no2)CC1,-9%,-2%,-32%,-8%,-6%,-7%
CCc1ccc(/C=C/C(=O)c2ccc(N3CCOCC3)cc2)cc1,1%,2%,-31%,-3%,1.5µM*,-1%
O=C(N/N=C/c1ccncc1)c1cc(-c2ccc(Br)s2)[nH]n1,11%,1%,/,4%,15µM*,-2%
CCC(C)c1ccc(S(=O)(=O)N2CCN(C(=O)COc3ccc4c(C)cc(=O)oc4c3)CC2)cc1 (stereo unspecified),3%,0%,-7%,8.2µM*,-1%,8%
O=C(Nc1ccc2c(c1)OCO2)c1cnc2n(c1=O)CCS2,?,?,13µM*,?,?,3.2µM*
Cc1ccccc1Nc1c(-c2ccc(O)cc2)nc2c(C)cccn12,/,/,-2%,/,?,/
CC(=O)Nc1ccc(S(=O)(=O)NCc2ccc3c(c2)CCN3C(C)=O)cc1,/,/,/,/,3%,/
Cc1ccc(-n2ncc3c(NC4CCCCC4)ncnc32)cc1C,/,/,/,/,0.6µM*,/
Cn1ccc(C(=O)OCC(=O)c2ccccc2)n1,11%,?,/,?,27µM*,21%
Cn1c(SCC(=O)NC(=O)NCc2ccccc2)nnc1C(F)(F)F,-5%,1%,/,-1%,/,-8%
O=C(N/N=C/c1c[nH]c2ccccc12)c1ccc(Cl)cc1,?,13%,/,?,7.6µM*,?
O=C(Cn1ncn2nc(-c3ccccc3)cc2c1=O)NCc1ccccn1,1%,2%,/,21%,11µM*,11%
COc1ccccc1CC(NC(C)=O)C(=O)NC1CCN(C(=O)Nc2ccc(F)cc2)CC1 (stereo unspecified),6%,2%,/,-3%,1%,1%
